Experimental data taken from ChEMBL document CHEMBL3988442, “University of Dundee, Small-Polar-MMV Screening Library” (2021).

What was measured:
[1] = target: T1, Aspartate--tRNA(Asp/Asn) ligase (Mycobacterium tuberculosis (strain ATCC 25618 / H37Rv)) (UniProt P9WFW3); assay: Assay for Asp RNA synthetase-1 from Mycobacterium tuberculosis; format: functional; design: scale not given: direction of the effect not stated beside the values; settings: 30 µM; also: in the data most compounds retested in dose-response had high values
T1 sequence (whole entry): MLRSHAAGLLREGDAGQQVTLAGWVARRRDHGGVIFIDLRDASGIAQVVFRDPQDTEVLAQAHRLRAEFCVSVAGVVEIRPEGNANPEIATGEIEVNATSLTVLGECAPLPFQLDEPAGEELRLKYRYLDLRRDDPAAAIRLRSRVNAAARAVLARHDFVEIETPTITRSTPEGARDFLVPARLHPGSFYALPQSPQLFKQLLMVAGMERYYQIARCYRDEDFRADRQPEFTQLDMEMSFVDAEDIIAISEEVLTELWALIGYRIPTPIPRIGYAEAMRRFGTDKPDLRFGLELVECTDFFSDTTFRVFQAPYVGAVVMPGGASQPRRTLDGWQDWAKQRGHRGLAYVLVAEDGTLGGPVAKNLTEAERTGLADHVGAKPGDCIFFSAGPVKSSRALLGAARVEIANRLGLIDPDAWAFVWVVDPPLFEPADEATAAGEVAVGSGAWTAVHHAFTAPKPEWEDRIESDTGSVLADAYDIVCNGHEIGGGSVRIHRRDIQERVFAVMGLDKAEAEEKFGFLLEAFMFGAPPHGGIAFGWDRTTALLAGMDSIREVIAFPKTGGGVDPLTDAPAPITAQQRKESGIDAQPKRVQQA

[2] = target: Shiga toxin 2 (Escherichia coli O157:H7) (UniProt P09385+P09386); assay: E. coli 0.157:H7 Shiga Toxin SOP - stx2 screening assay; format: functional; design: scale not given: direction of the effect not stated beside the values; settings: 30 µM

| SMILES | Percent Effect [1] [%] | Percent Effect [2] [%] |
| --- | --- | --- |
| CCc1nc(CN2CCCN(C(=O)COCC3CC3)CC2)cs1 | -3.19 | -49.1 |
| CN(C)C(=O)CCC(=O)NCc1cccnc1-n1cnc2ccccc21 | -3.48 | -4.51 |
| CCc1cnc(C)nc1NCCN1CCCCCC1 | 4.13 | -69.6 |
| Cc1ccc(CN2CCCC3(COCCN(Cc4c[nH]nn4)C3)C2)o1 (centres undefined) | 4.69 | -4.03 |
| Cn1cc(NC(=O)N2CCC(c3ccccc3)CC2)ccc1=O | 55 | 21.8 |
| Cn1c(Nc2cn[nH]c2)c(C#N)c(=O)n(C)c1=O | -0.24 | -19.1 |
| Cc1nc(CN2CCN(C(=O)c3cc(C4CC4)on3)CC2)cs1 | -5.68 | 24.9 |
| Cc1ccn(-c2cccc(C(=O)N3CCCC(n4ccnc4C)C3)c2)n1 (centres undefined) | -0.301 | -7.17 |
| CN(C)S(=O)(=O)N1C[C@@H](Oc2ccccn2)[C@H]2OCCC[C@H]21 | 2.06 | -15.9 |
| CCc1nnc(Nc2cccc(C3CCN(CCO)CC3)n2)s1 | -4.6 | -9.69 |
| C1CC1c1nsc(N2CCN(C3CC3)CC2)n1 | 2.04 | -7.43 |
| CC(C)Oc1ncccc1CNC(=O)c1cc[nH]n1 | -1.4 | 18.4 |
| CNC(=O)[C@H]1CO[C@H]2CCN(Cc3ccc4ccccc4n3)C[C@H]2C1 | 2.46 | -3.36 |
| CNc1nc2c(s1)C(c1c(F)cccc1Cl)CC(=O)N2 (centres undefined) | 61.3 | 3.13 |
| Cc1ncccc1Oc1nccnc1C1CCN(C(C)C)CC1 | -4.09 | -1.37 |
| Cc1[nH]nc(CCC(=O)N2CCCC(OCc3cccnc3)C2)c1C (centres undefined) | -6.25 | 20 |
| CC(=O)NCC(=O)N1CCn2cc(CN3CCN(C)CC3)nc2C1 | 1.6 | -27.6 |
| Cc1nc(C)n(CC2CCCN2Cc2nc3ccccc3nc2C)n1 (centres undefined) | -11.8 | -7.98 |
| CC1c2ncc(Cn3cncn3)n2CCN1C(=O)C1CCOCC1 (centres undefined) | 3.23 | -10.6 |
| Cc1cc(CN2CCN(c3nn4cc(C)nc4s3)CC2)on1 | -0.8 | -27.6 |
| CC(=O)N1CCC(c2ccnc(Nc3cncnc3)n2)C1 (centres undefined) | -0.956 | -11.8 |
| Cc1cc(C(=O)NCc2ccccn2)no1 | -4.62 | -0.424 |
| Cc1nc(C(C)C)sc1C(=O)NS(=O)(=O)c1ccc(C#N)cc1 | -3.09 | 0.0303 |
| CCn1ccnc1CN(C)C1CCCN(CCc2ccccc2)C1 (centres undefined) | -0.476 | -36 |

| SMILES | Percent Effect [1] [%] | Percent Effect [2] [%] |
| --- | --- | --- |
| c1ccc(Cn2ccnc2CN2CCOC(Cn3cccn3)C2)cc1 (centres undefined) | -3.22 | 8.78 |
| c1csc(-c2nc(CNC3CCc4ncnn4C3)co2)c1 (centres undefined) | 1.3 | -1.44 |
| CCc1noc(C(C)N(C)CC(=O)Nc2ccc(C)cc2)n1 (centres undefined) | 1.52 | -3.18 |
| CCN(C(=O)c1ccc(-n2ncc(C#N)c2N)cc1)C1CCCC1 | 6.53 | 6.02 |
| OC1CCCN(Cc2c(-c3ccco3)[nH]c3ncccc23)C1 (centres undefined) | -0.134 | 6.33 |
| CCN1CCN(c2ccc(CNC(=O)c3ccc(Cl)o3)cn2)CC1 | -3.07 | -41.7 |
| Cc1cc(C(C)C(=O)N2CCCN(Cc3cscn3)CC2)c(C)o1 (centres undefined) | -4.75 | 19.4 |
| N#Cc1cccc(C(=O)N2CCc3ncc(Cn4cccn4)n3CC2)c1 | 3.32 | 9.25 |
| CCc1[nH]ncc1C(=O)N1CCCN(Cc2cnn(C)c2)CC1 | -0.259 | 17.2 |
| Cc1nc(N)cc(C2CN(C(=O)c3ccn(C)n3)CCO2)n1 (centres undefined) | -1.09 | 3.51 |
| Cc1cc(C)n(-c2cncc(N3CCN(C(=O)C(C)(C)C)CC3)n2)n1 | 0.549 | -19.9 |
| O=C(c1cscn1)N1CCC2(CCN(Cc3cccs3)CC2)C1 | -4.17 | -7.4 |
| Cn1ccnc1CN1CCN(c2ccc(C#N)cc2F)CC1 | -2.39 | -29.4 |
| CC1CN(Cc2noc(C3CC3)n2)CCN1Cc1nccn1C (centres undefined) | -4.25 | -11.1 |
| CC(=O)N(Cc1ncc(C(C)C)o1)C1CCN(CCn2cccn2)C1 (centres undefined) | -1.37 | 3.59 |
| COC(=O)C(NC(=O)COC1CCCC1)c1cc(F)ccc1F (centres undefined) | -3.52 | -22.4 |
| CC(C)n1cc(S(=O)(=O)N2CCCCC2)cn1 | -0.668 | -17.6 |
| O=C(NCCCN1CCOCC1)c1cc(-c2ccc3c(c2)CCO3)n[nH]1 | -2.27 | -67.7 |
| Cc1cc(C(=O)N2CCc3ncc(CN4CCOCC4)n3CC2)no1 | -4.02 | -7.88 |
| CN(C)C(=O)NC1COC2(CCN(Cc3ccccc3)CC2)C1 (centres undefined) | -3.84 | -5.12 |
| Cc1ccc(NC2CCN(C(=O)CC3CCCO3)CC2)nn1 (centres undefined) | -2.07 | 4.7 |
| COc1ccc(Cl)cc1C(=O)N1CCCC(n2nc(C)nc2C)C1 (centres undefined) | -5.94 | 7.05 |
| CC1CN(C)c2ccccc2CN1C(=O)c1ccc[nH]1 (centres undefined) | 4.95 | -9.14 |
